“And” between values parts separate entries of the source, which are not always exact repeats. Identical values can stand only once. The source made the active and inactive calls.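 The calls were made as follows, unless noted: active = mean z-score across replicates of 1.96 or higher in either the MELAS or the Rieske mutant cell line; inactive = the rest.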
How the values were obtained:
[1] = P. berghei load reduction in hepatocytes – cell-based, HepG2, luciferase luminescence, HepG2 viability, primary screen (AID 624349; in the data active = parasite load remaining mostly below about 12%, no sharp cut-off; inactive = mostly above about 10%;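 also: 100% = mean of DMSO negative control wells on the same plate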); conditions: P. berghei liver stage in HepG2, luciferase luminescence, concentration not given here; parasite load remaining: stronger effect = lower value; viability: measured here: HepG2 viability without parasites
[2] = Wnt pathway potentiators raising nuclear beta-catenin – imaging, WNT3A-conditioned medium, mouse C2C12, NPC library, primary screen (AID 1117326; in the data active = nuclear beta-catenin stimulation mostly above about 4.2%, no sharp cut-off; inactive = mostly below about 10%); conditions: stronger effect = higher value
[3] = stimulators of insulin release from INS-1E, primary screen, cell-based, 5 mM glucose, NPC library (AID 1117329;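 active = compound raises insulin release from rat beta cells at 5 mM glucose, no numeric limit stated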); conditions: rat INS-1E insulin secretion, at 10 µM, stronger effect = higher value
[4] = growth inhibition of GSK3B-pretreated HCT116 cells – cell-based, CellTiter-Glo, 0.2 to 20 µM (AID 1117336;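 active = compounds lowering colon cancer cell viability after pretreatment blocking the GSK3B kinase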); conditions: HCT116 viability after GSK3B inhibitor, at 20 µM, stronger effect = higher value
[5] = inhibition of endothelial tube formation, primary screen, imaging, VEGF stimulated, CD31 staining, tube area, NPC library (AID 1117340;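 active = compound that reduces growth-factor-driven endothelial tube area in a mixed cell culture, no cutoff stated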); conditions: VEGF-stimulated ADSC/ECFC co-culture, at 10 µM, stronger effect = higher value
[6] = GLP1 release stimulators, primary, NCI-H716, NPC library (AID 1117341;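 active = compound raises GLP1 secretion from the human gut endocrine cells, with no numeric limit stated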); conditions: NCI-H716 cells, at 10 µM, stronger effect = higher value
[7] = HCT116 colon cancer cell growth inhibition, primary screen, CellTiter-Glo luminescence, NPC library (AID 1117342;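 active = compounds that lower survival of HCT116 colon cancer cells in the luminescence readout, no numeric limit stated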); conditions: at 20 µM (top of the series)
[8] = reduced SW480 viability measured with CellTiter-Glo, NPC library, primary (AID 1117343;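 active = compounds that lower viability of the colon cancer cells in the luminescence readout, with no numeric limit stated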); conditions: CellTiter-Glo luminescence; at 20 µM (top of the series) unless noted
[9] = NPC library primary testing for decreased DLD-1 cell viability via CellTiter-Glo (AID 1117346;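 active = compounds that lower survival of DLD-1 colon cancer cells in the luminescence readout, no cutoff given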); conditions: DLD-1 viability, CellTiter-Glo luminescence; at 20 µM (top of the series)
[10] = EMT-state selective cytotoxicity in co-culture – imaging, PC-3E GFP, TEM4-18 mCherry, primary screen (AID 1345086;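 active = compounds killing one labelled cell type while sparing the other, by normalised counts and ratio limits, not self-fluorescent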;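 as to all read-outs here: cells exposed to compound for 72 h before imaging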;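 as to red/green cell ratio (normalised): normalised mesenchymal count divided by normalised epithelial count so high means epithelial killing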); conditions: PC-3E GFP / TEM4-18 mCherry co-culture, imaging cell counts, at 1 µM; for red/green cell ratio (normalised): actives lie on both sides, counts scaled to control wells, 1 = unselective
[11] = viability loss with induced miR-34 in A549 – imaging, A549 dox-inducible miR-34, nuclei and caspase counts, primary screen (AID 1347080;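 active = compounds whose cell count with miR-34 switched on is under 0.7 times the count with it off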); conditions: A549 miR-34 inducible, Hoechst nuclei count, 48 h
[12] = MELAS cybrid and Rieske KO viability enhancers – cell-based, MELAS cybrids, Rieske KO mouse fibroblasts, CellTiter-Glo, primary screen (AID 1508586); conditions: low glucose;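 also: z relative to plate mean and SD of compound and empty wells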
[13] = target: NAD(+) hydrolase SARM1 (Homo sapiens) (UniProt Q6SZW1); experiment: blocking NAD cleavage by SARM1 SAM-TIR – cell lysate, NAD-Glo luminescence (AID 1508614;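 active = compound whose remaining NAD level is above about 45 nM, limit read from the data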;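 also: higher remaining NAD means stronger inhibition of SARM1 NADase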); conditions: SAM-TIR HEK293T lysate NADase, at 1 µM, stronger effect = higher value
NAD(+) hydrolase SARM1 (Homo sapiens), sequence (Q6SZW1 whole entry, looked up): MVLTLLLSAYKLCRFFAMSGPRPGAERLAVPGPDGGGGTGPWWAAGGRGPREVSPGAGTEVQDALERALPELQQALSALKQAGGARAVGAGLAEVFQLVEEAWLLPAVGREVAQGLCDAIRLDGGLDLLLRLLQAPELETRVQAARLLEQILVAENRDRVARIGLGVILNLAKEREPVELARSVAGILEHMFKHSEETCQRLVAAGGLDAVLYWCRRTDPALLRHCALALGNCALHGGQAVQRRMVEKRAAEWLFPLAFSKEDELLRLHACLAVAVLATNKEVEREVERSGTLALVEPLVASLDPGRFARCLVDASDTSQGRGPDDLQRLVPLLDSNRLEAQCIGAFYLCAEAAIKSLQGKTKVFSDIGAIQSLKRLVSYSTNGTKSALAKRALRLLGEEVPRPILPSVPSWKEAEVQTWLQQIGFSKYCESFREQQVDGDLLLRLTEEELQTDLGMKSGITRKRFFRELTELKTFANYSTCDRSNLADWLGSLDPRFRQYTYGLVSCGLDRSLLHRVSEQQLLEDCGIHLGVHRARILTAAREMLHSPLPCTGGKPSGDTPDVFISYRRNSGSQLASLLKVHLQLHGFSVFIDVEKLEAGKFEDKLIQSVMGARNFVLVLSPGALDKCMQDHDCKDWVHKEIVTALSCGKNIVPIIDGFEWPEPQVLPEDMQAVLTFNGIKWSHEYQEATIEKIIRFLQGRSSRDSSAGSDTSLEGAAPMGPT

[14] = growth inhibition, single agent or in combination, cell-based, chromothripsis tumors, cisplatin or BGB combos (AID 1671449; in the data active = inhibition above about 80%;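 also: cells exposed for 96 hours; 0% = vehicle DMSO and 100% = killing by high DMSO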); conditions: LFS_MB_P medulloblastoma cells
[15] = growth inhibition, single agent and combos, cell-based, chromothripsis tumors, cisplatin or BGB combos (AID 1671450; in the data active = inhibition above about 80%;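 also: cells exposed to compound for four days; 0% = vehicle DMSO and 100% = cell killing by high DMSO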); conditions: HDN33 neuroblastoma cells, stronger effect = higher value
[16] = growth inhibition, single agents and combos, ICB984, cell-based, cisplatin or BGB combos, synergistic combos for chromothripsis tumors (AID 1671451; call rule not given here;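 also: cells exposed for 96 hours before readout; 0% = vehicle DMSO and 100% = killing by high DMSO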); conditions: ICB984 medulloblastoma cells, drug combinations, stronger effect = higher value
[17] = growth inhibition, single agents and combos, HTB85, cell-based, BGB or cisplatin IC20 combos, synergistic combos for chromothripsis tumors (AID 1671453; in the data active = inhibition above about 80%;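 also: cells exposed for 96 hours before readout; 0% = vehicle DMSO and 100% = high DMSO killing control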); conditions: HTB85 osteosarcoma cells, drug combinations, stronger effect = higher value
[18] = growth inhibition, MDA-MB-436, cell-based, BGB or cisplatin combos, synergistic combos for chromothripsis tumors (AID 1671458; call rule not given here;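 also: cells exposed for 96 hours; 0% = vehicle DMSO and 100% = killing by high DMSO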); conditions: MDA-MB-436 breast carcinoma growth inhibition, drug combinations, stronger effect = higher value
[19] = measured here: epithelial PC-3E GFP cell survival
[20] = measured here: mesenchymal TEM4-18 mCherry cell survival
[21] = stronger effect = lower value, cell number ratio, induced over uninduced
[22] = measured here: relative caspase fold change +Dox/-Dox
[23] = measured here: total cells with miR-34 induction, stronger effect = lower value
[24] = measured here: total cells without miR-34 induction
[25] = MELAS cybrid survival, CellTiter-Glo 48 h, stronger effect = higher value
[26] = Rieske KO mouse fibroblast survival, CellTiter-Glo 72 h

For NCCCNCCSP(=O)(O)O, the parasite load remaining [1] was 26.6% (inactive), the viability [1] was 110% and the nuclear beta-catenin stimulation ([2]; at 10 µM) was -1.3% (inactive). For the same compound, the nuclear beta-catenin stimulation ([2]; stimulation, at 2 µM) was 0.9%, the insulin secretion stimulation [3] was 3% (inactive) and the viability decrease [4] was -4.2% (inactive). For the same compound, the tube area decrease [5] was -8.5% (inactive), the GLP1 secretion stimulation [6] was -1.2% (inactive) and the inhibition of viability [7] was 2.2% (inactive). The viability decrease (inhibition) [8] was 0.3% (inactive), the viability decrease (inhibition) [9] was 0% (inactive) and the red/green cell ratio (normalised) [10] was 1.19 (inactive). The normalised cell number [10, 19] was 1.03, the normalised cell number [10, 20] was 1.23 and the fold change [11, 21] was 1.03 (inactive) and 0.865 (inactive). The fold change [11, 22] was 1.84 and 1.27, the cell count [11, 23] was 10300 and 9430 and the cell count [11, 24] was 10000 and 10900. For the same compound, the z-score [12, 25] was 0.141 (inactive) and 0.413 (inactive), the z-score [12, 26] was -0.0647 and -0.947 and the remaining NAD [13] was 10 nM (inactive).
In the case of CN1CCN(c2c(F)cc3c(=O)c(C(=O)O)cn(CCF)c3c2F)CC1, the parasite load remaining [1] is reported as 13% (inactive), the viability [1] is reported as 62.5% and the nuclear beta-catenin stimulation ([2]; at 10 µM) is reported as 0.3% (inactive). The nuclear beta-catenin stimulation ([2]; stimulation, at 2 µM) was 0.9%, the insulin secretion stimulation [3] was -1% (inactive) and the viability decrease [4] was -13.8% (inactive). For the same compound, the tube area decrease [5] was 12.8% (inactive), the GLP1 secretion stimulation [6] was 7.1% (inactive) and the inhibition of viability [7] was 4.1% (inactive). For the same compound, the viability decrease (inhibition) [8] was 4.9% (inactive), the viability decrease (inhibition) [9] was -10.7% (inactive) and the red/green cell ratio (normalised) [10] was 1.08 (inactive). For the same compound, the normalised cell number [10, 19] was 1.16, the normalised cell number [10, 20] was 1.24 and the fold change [11, 21] was 0.864 (inactive). It also gave a fold change [11, 22] of 1.53, a cell count [11, 23] of 9860 and a cell count [11, 24] of 11400. The z-score [12, 25] was -0.514 (inactive) and -0.443 (inactive), the z-score [12, 26] was -0.857 and -0.453 and the inhibition ([14]; at 0.5 µM, stronger effect = higher value) was 2.95% (inactive). The inhibition ([14]; measured here: combination with BGB IC20, at 0.005 µM) was 20.9%, the inhibition ([14]; measured here: combination with BGB IC40, at 0.005 µM) was 16.6% and the inhibition ([14]; measured here: combination with BGB IC40, at 0.05 µM) was 22.7%. For the same compound, the inhibition ([14]; measured here: combination with cisplatin, at 0.5 µM, stronger effect = higher value) was -9.55%, the inhibition ([14]; measured here: combination with cisplatin, at 5 µM, stronger effect = higher value) was 1.02% and the inhibition ([15]; BGB combo, at 5 µM) was 17.4%. The inhibition ([15]; at 0.5 µM) was 15.1% (inactive), the inhibition ([15]; cisplatin combo, at 5 µM) was 34.1% and the inhibition ([15]; measured here: with BGB IC20 combination, at 0.5 µM) was 12.4%. The inhibition ([15]; measured here: with cisplatin IC20 combination, at 0.5 µM) was 22.9%, the inhibition ([15]; single agent, at 5 µM) was 6.61% and the inhibition ([16]; BGB IC20 combo, at 0.005 µM) was 3.45%. For the same compound, the inhibition ([16]; BGB IC40 combo, at 0.005 µM) was 12%, the inhibition ([16]; BGB IC40 combo, at 0.05 µM) was 3.66% and the inhibition ([16]; at 0.5 µM) was -15.4% (inactive). For the same compound, the inhibition ([16]; cisplatin combo, at 0.05 µM) was 0.969%, the inhibition ([16]; cisplatin combo, at 0.5 µM) was -17.2% and the inhibition ([16]; cisplatin combo, at 5 µM) was -29.4%. The inhibition ([16]; measured here: 5 uM single agent, at 5 µM) was -20.3%, the inhibition ([17]; at 0.5 µM) was 2.85% (inactive) and the inhibition ([17]; measured here: with BGB IC20, at 0.5 µM) was 3.83%. For the same compound, the inhibition ([17]; measured here: with BGB IC20, at 5 µM) was 4.56%, the inhibition ([17]; measured here: with cisplatin IC20, at 0.5 µM) was -12% and the inhibition ([17]; measured here: with cisplatin IC20, at 5 µM) was -2.52%. For the same compound, the inhibition ([17]; single agent, at 5 µM) was 7.25%, the inhibition ([18]; at 0.5 µM) was 2.48% (inactive) and the inhibition ([18]; measured here: BGB combination, at 0.5 µM) was 6.04%. It also gave an inhibition ([18]; measured here: BGB combination, at 5 µM) of -1.46%, an inhibition ([18]; measured here: cisplatin combination, at 0.5 µM) of -0.921% and an inhibition ([18]; measured here: cisplatin combination, at 5 µM) of -0.504%.
